Not all results are given here.
aSyn 5UTR act: Activators via SNCA 5'UTR binding, MLPCN; 7.1% of 300,000 active; activity score, % (tested at 7.5 µM), hits read low; alpha-synuclein 5'UTR reporter, activators screen; in the data active means activity score below about -60%
Numbers stand for hits; – = inactive.

SMILES	aSyn 5UTR act
O=C(Nc1nc(-c2ccccn2)cs1)C1CC1	-111
CN(C)/C=N/c1ncc(C(=O)c2ccc(Cl)cc2)s1	-72
CCN1CCCC(OC(=O)c2cc(-c3ccc(C)cc3)nc3ccccc23)C1 (stereo not drawn)	-94
COc1ccccc1N1CCN(C(=O)c2ccc(Cl)c(S(=O)(=O)NCc3ccco3)c2)CC1	-124
N#Cc1cc2c(nc1SCC(=O)Nc1sc3c(c1C#N)CCC3)CCCCC2	-122
N#CCSc1nc(-c2ccccc2)cs1	-75.4
Cc1nc2cc(-c3ccc(F)cc3)[nH]n2c(=O)c1C	-129
O=C(c1ccco1)N1CCn2c1nc1ccccc12	-124
O=C(COC(=O)C1CC1)Nc1ccc(N=Nc2ccccc2)cc1	-118.9
O=C1c2ccccc2C(=O)C12OC2c1ccc(Cl)cc1 (stereo not drawn)	-72
COc1ccccc1Oc1ccc(N/C=C/C(=O)c2ccc(C)o2)cc1	-89
CC(C)(C)C(=O)/C(=C/c1ccc(Cl)cc1)n1cncn1	-173.2
COc1ccc(/C=C/C(=O)c2ccccc2)c(OC)c1	-207
COc1c(C(=O)NNC(=O)c2ccccc2Cl)csc1Br	-85
CCCOC(=O)c1ccc(NC(=O)C2C3CCC(C3)C2C(=O)O)cc1 (stereo not drawn)	-85
CCOC(=O)N1CCN(S(=O)(=O)c2ccc(C(=O)NNc3nc4cc(C)cc(C)c4s3)cc2)CC1	–
COC(=O)c1cnn(-c2cc(Oc3cccc(C)c3)ncn2)c1N	-138
Cn1cc(Br)c(C(=O)Nc2sc3c(c2C(N)=O)CCC3)n1	-95
O=C(Nc1nc(-c2ccc(Cl)s2)cs1)c1cccs1	-276
c1csc(-c2noc(CN3CCc4sccc4C3)n2)c1	-69
C=CCn1cccc(C(=O)Nc2ccc(Cl)cc2)c1=O	-141
CCn1cnc2cc(NCc3ccc(Cl)cc3)ccc21	-111
C/C(=N\NC(=O)CCCNc1ccc(C)cc1)c1ccccn1	–
O=C(N/N=C/c1cc2c(cc1Br)OCO2)c1ccccn1	-186
CCCCCOc1ccc(Cl)cc1CN1CCOCC1	-78
SMILES	aSyn 5UTR act
O=C(COc1ccc(F)cc1Br)NCc1ccccn1	-88
Cc1ccccc1C(=O)Nc1ccc(Br)c(C)n1	-113
CCCc1cc(C(=O)NC2CCCC2)no1	-94
CCCCOc1ncnc2c1[nH]c1ccc(F)cc12	-118
Cc1ccc(C(=O)CSc2nnc(C(C)C)n2C)cc1C	-75
CC(=O)COc1ccc2cc(-c3ccccc3)c(=O)oc2c1	-64
O=C(Nc1n[nH]c(=S)s1)c1ccc2ccccc2c1	-115.2
CCOc1ccccc1C(=O)Nc1ccsc1C(=O)OC	–
O=C(NCc1ccccn1)Nc1ccc(Br)cc1Cl	-72.3
COc1ccc(C(=O)Nc2nc3ccccc3s2)cc1OC	-212
Cc1ccccc1-c1nnc(-c2ccccc2)o1	-138
COCCn1c(C)cc(C(=O)COC(=O)c2cncc(Br)c2)c1C	-121
Cc1ccc(NC(=O)c2cc3ccccc3o2)nc1	-95
COc1ccc(/C=C/c2nc(N)nc(-c3ccccc3O)n2)cc1	-116.2
OCCc1ccc(-c2ccc(Cl)cc2)o1	-65
CCOC(=O)Nc1ccc(Oc2ccccc2)cc1	-96
COc1ccccc1NC(=O)Nc1ccc2c(c1)CCC2	-126
Cc1ccnc(N/N=C/c2ccccc2)n1	-89.6
CC(=O)Nc1ccc(-c2csc(NC(=O)c3ccc(C)o3)n2)cc1	-83.3
Nc1nc2c(C(=O)N3CCOCC3)nnn2c2ccccc12	-66
CN(C)c1ccc(C(O)Cc2nc3ccccc3n2C)cc1 (stereo not drawn)	-96.7
CCC(C)Nc1nc(-c2ccc3c(c2)NC(=O)CO3)cs1 (stereo not drawn)	-112.4
CC(C)(C)c1ccc(OCc2ccc(C(=O)N/N=C/c3ccc([N+](=O)[O-])cc3)o2)cc1	-138
O=C(/C=C/c1ccco1)Nc1ccc(Oc2ccc(Cl)cc2)cc1	-203
CCOC(=O)c1c(C)[nH]c(C(=O)CSc2ccc(Cl)cc2)c1C	-130
SMILES	aSyn 5UTR act
CCOC(=O)C1(Cc2cccc(OC)c2)CCN(Cc2cccc(OCC)c2O)CC1	-69
COc1ccc(O)c(-c2cc(-c3cccc(Br)c3)n[nH]2)c1	-131.9
CC(=O)n1c2ccccc2c2nc3ccccc3nc21	-98
CN(C)c1ccc(/C=N/NC(=O)c2ccccc2)cc1	-120.0
CC1CCCC(C)N1C(=O)c1cc(-c2ccc3c(c2)OCO3)on1 (stereo not drawn)	-131.3
COc1cc2c(cc1OC)C(C)N(C(=O)c1cc(Cl)nc(Cl)c1)CC2 (stereo not drawn)	-105
O=C(O)c1cccc(COc2ccc(CO)cc2Cl)c1	–
CC(C)CC(=O)Nc1ccc(-c2nnn(CC(=O)NCc3ccco3)n2)cc1	-102
O=C(Nc1ccc2c(c1)OCO2)N1CCCc2ccccc21	-102.8
O=C(N/N=C/c1cccc(OC(=O)c2ccco2)c1)c1ccc(F)cc1	-104
O=c1c(O)c(-c2ccc3c(c2)OCO3)oc2ccccc12	-132.9
C/C(=N\Nc1nc(-c2ccccc2)cs1)c1cccs1	-280
O=C(CSc1ccc(-c2ccccn2)nn1)N1CCCCC1	-66
CCOc1ccccc1-n1nnnc1SCc1nc2ccccc2s1	-233.5
O=C(COc1ccccc1)Nc1cccc(-c2cn3cccnc3n2)c1	-84
Cn1nc(C(=O)Nc2ccc(S(=O)(=O)NCc3ccco3)cc2)c2ccccc2c1=O	-96
O=C(N/N=C/c1ccccc1[N+](=O)[O-])c1ccc(CN2CCOCC2)cc1	-83
Cc1c(C)n(CCc2ccccc2)c2ncnc(NCCO)c12	-145.8
N#CC1=C(SCC(=O)Nc2ccccc2)NC(=O)CC1c1ccco1 (stereo not drawn)	-140.9
COc1ccccc1-c1noc(-c2cccs2)n1	-235.7
CCOC(=O)c1ccc(Nc2ncccc2[N+](=O)[O-])cc1	-218
CCOc1ccc(Nc2nc(-c3sc(N)nc3C)cs2)cc1	-70
CCCCOc1ccc(C(=O)N2CCCCCC2)cc1	-80
Cc1ccccc1OCC(=O)N/N=C/c1ccc([N+](=O)[O-])o1	-68
COc1ccc(OC)c(Cc2nnc(CCC(=O)N3CCCCCC3)o2)c1	-74
SMILES	aSyn 5UTR act
COc1ccc(C(=O)c2ccc(CC#N)s2)cc1	-150
O=C(CSc1n[nH]c(-c2ccccc2O)n1)N1CCOCC1	-70
CS/C(N)=N/N=C/c1cc(C)ccc1O	-94
Cc1ccc(Nc2cc(-n3cccn3)ncn2)c(C)c1	-170.1
CC(C)NC(=O)CSc1nc(-c2ccccc2)cs1	-159.6
Cc1ccc(NC(=O)CCn2nnc3ccccc32)cc1	-84
COC(=O)c1cccc(NC(=O)Nc2ccc(Cl)c(Cl)c2)c1	-134
Cc1c(CCC(=O)N2CCC(C(=O)O)CC2)c(=O)oc2cc3oc4c(c3cc12)CCCC4	–
O=C(Nc1ncccc1Cl)c1cc2ccccc2o1	-74
CC(C)Sc1nc(NCc2ccco2)c2c3c(sc2n1)COC(C)(C)C3	-85
COc1ccc(/C=C(\C#N)c2nc3ccccc3[nH]2)cc1O	-144
Cc1cccc(OCC2=NS(=O)(=O)c3ccccc3N2)c1	-93
Cc1cc(C)c(NC(=O)CCN2CCN(Cc3ccccc3)CC2)c(C)c1	–
CCOc1ccc(N2Nc3n[nH]c(N)c3N2)cc1	-65
CC1=NC(=O)C(N=Nc2cccc(O)c2)N1c1ccccc1 (stereo not drawn)	-259.7
COC(=O)c1ccc(CO/N=C2\CCCc3nonc32)cc1	-122
Cc1sc(NC(=O)c2ccc(Br)s2)c(C(N)=O)c1C	-225

Compound activity deposited in PubChem by Broad Institute.
